SMILES strings stand for the structures. The whole screen tested about 2,300 compounds, of which about 1,400 (61%) were called active. About 29% were inconclusive and are not listed. So high a share suggests a set chosen from earlier hits. The list shows a part of the results. A number with no mark means an inactive call. Calls follow the shape of the dose curve; as a rule, active = well fitted inhibition curve with a large enough effect; inconclusive = small, poorly fitted or top-dose-only effect, or effect the other way; inactive = no such curve, though single readings can be large or run the other way.

We go through 47 molecules from PubChem BioAssay AID504848 (National Center for Advancing Translational Sciences (NCATS), 2011).
% is scaled to controls: 0 for no effect and ±100 for the full control effect; potency is read from the fitted curve at half-maximal effect.

The nature of the assay: Confirmation screen for delayed death inhibitors of the malarial parasite plastid, 96 hour incubation. Also: nearly all actives have a fitted effect of over 60% in size. To be noted: P. falciparum luciferase growth in erythrocytes; series mostly up to 28.7 µM; activity change, negative = inhibition: at the top concentration. The source says:
The goal of this screen is to discover new antimalarial compounds that act by inhibiting the development of the apicoplast in the malarial parasite Plasmodium falciparum. The biochemical processes that make this organelle essential for erythrocytic stage parasites are not well understood. However, antibiotics, such as azithromycin and tetracycline, which target the apicoplast translational machinery, have a potent antimalarial effect. […] We have developed a cell-based assay that measures parasite growth based on the expression of an integrated copy of a firefly luciferase reporter. To detect small molecules that cause this "delayed death phenotype, erythrocytes infected with the luciferase-expressing parasites were incubated with compounds for either one or two generations, corresponding to 48 and 96 hours, respectively. Compounds that inhibit parasite growth in the second generation, but not the first, should be enriched in antimalarials that target the apicoplast. Growth inhibition is detected by a decrease in luciferase activity. MLPCN Grant: R21 NS059500 Assay Provider: David Fidock and Eric Ekland, Columbia University Keywords: NIH Roadmap, MLPCN, MLI, MLSMR, qHTS, NCGC, qHTS, malaria, luciferase, viability
Four microliters of culture medium (RPMI 1640 with 0.5% w/v Albumax (GIBCO), 24 mM sodium bicarbonate and 10 ug/mL gentamycin) were dispensed by a Multi-drop Combi into white solid 1536-well plates (Grenier) and 23 nL compound was added by a pin tool. Four microliters of infected erythrocytes (2% hematocrit, 0.1% parasitemia final concentration) in culture medium were dispensed and the plates incubated for 96 hours at 37 C in 5% CO2. Two microliters of luciferase detection reagent was added and luminescence was detected by a ViewLux (PerkinElmer) reader
Regarding `CCOc1ccc(/C=N/OCC(=O)Nc2ccc(OCc3ccccc3)cc2)cc1OC`, the Potency was 3.55 µM (active).
In the case of `O=C1C(=O)c2ccccc2C(O)=C1c1cccc([N+](=O)[O-])c1`, the Potency was 10 µM (active).
Still for that read-out and setting: for `COc1ccccc1N1CCN(CCC(=O)Nc2ccc(F)cc2)CC1` the value was 12.6 µM (active); for `COc1cc(CN2CCN(S(=O)(=O)c3ccccc3)CC2)cc(OC)c1OC`, 2.24 µM (active).
On the same count and under the same terms, for `CCOc1ccc(S(=O)(=O)N2CCN(C(=O)CCOc3ccccc3C)CC2)cc1` the value was 11.2 µM (active).
Consider `COc1ccc2c(CC(=O)OCC(=O)Nc3cccc(S(N)(=O)=O)c3)coc2c1`, for which the “activity change, negative = inhibition” value is -6.15%.
Regarding `Cc1ccc(-c2nc(-c3cccnc3)sc2CC(=O)Nc2ccc(C)c(Cl)c2)cc1`, the Potency is 4.47 µM (active).
Same read-out and setting: for `CCN(CC)c1ccc(NC(=S)NC(=O)C2CCC2)cc1` the value was 11.2 µM (active); for `CC(C)(C)C(=O)NNC(=O)c1cc(C(C)(C)C)nn1Cc1ccccc1`, 14.1 µM (active).
In the case of `COc1ccccc1Nc1nnc(SCC(=O)Nc2nc(-c3ccc(F)cc3)cs2)s1`, the Potency was 10 µM (active).
Same read-out and setting: for `Cc1cc(C)nc(SCC(=O)c2ccc(C)c(C)c2)n1` the value was 12.6 µM (active); for `Cc1c(O)ccc(C(=O)CN2CCN(Cc3ccc4c(c3)OCO4)CC2)c1O`, 5.01 µM (active); for `CC(C)C(=O)NCCSc1c[nH]c2ccccc12`, 3.98 µM (active).
`Cc1oc(=O)c(NC(=O)c2ccc(Cl)cc2)cc1C(=O)c1ccccc1`: the “activity change, negative = inhibition” value was -6.13%.
Turning to `Nc1ccc[n+](CC(=O)c2ccccc2)c1`, the Potency was 12.6 µM (active).
For `Cc1cc(=O)oc2c1ccc1oc(/C(=N/O)c3ccccc3)c(C)c12`, the Potency is 4.47 µM (active).
Regarding `COc1cc(O)cc(O)c1C(=O)/C=C/c1ccccc1`, the Potency is 11.2 µM (active).
Take `CCOc1cc(/C=C/c2cc(C(F)(F)F)[nH]c(=O)n2)ccc1O`: the Potency was 14.1 µM (active).
Consider `O=C(CCCO)NNc1c2ccccc2nc2ccccc12`, for which the Potency was 6.31 µM (active).
Turning to `COc1ccc(CCNS(=O)(=O)c2ccc(Br)s2)cc1`, the “activity change, negative = inhibition” value is -25.4%.
On to `O=C(c1ccc(Br)o1)N1CCN(c2ccc3nnc(-c4ccccc4)n3n2)CC1`, for which the Potency is 7.94 µM (active).
For the molecule `COc1ccc(CCC(C)N2CCC(Oc3ccc(C(=O)N4CCCC4)cc3)CC2)cc1` (configuration not stated), the Potency is 10 µM (active).
Same read-out and setting: with `Cc1cccc(-n2ccc(=O)c(C(=O)Nc3ccc(S(=O)(=O)N4CCOCC4)cc3)n2)c1` the figure was 5.01 µM (active).
Take `COc1cc(NC(=O)C2CCN(S(=O)(=O)c3ccc(N4CCCC4=O)cc3)CC2)cc(OC)c1`: the Potency is 5.01 µM (active).
Still for that read-out and setting: for `O=C(c1ccccc1)N1CCCC(c2ccc(Cl)cc2)=N1` the value was 12.6 µM (active).
Still for that read-out and setting: with `COc1ccc(C2CC(c3cccs3)=NN2C(=O)CSc2nnc(N)s2)cc1OC` (configuration not stated) the figure was 11.2 µM (active); with `CCCCCNc1nc2sc3c(c2c(=O)n1-c1cccc(Cl)c1)CCN(C)C3`, 2.24 µM (active).
The same measure, in the same setting: for `CCOc1ccccc1Nc1nnc(SC(C)C(=O)Nc2nc(-c3ccccc3)cs2)s1` (configuration not stated) the value was 15.8 µM (active).
With `O=C(CCl)c1ccc2c(c1)CCN2C(=O)C1CCCCC1`, the Potency was 11.2 µM (active).
On the same count and under the same terms, with `CC(C)(C)OC(=O)CNC(=O)c1[nH]cnc1C(=O)NC1CCN(C(=O)OC(C)(C)C)CC1` the figure was 12.6 µM (active); with `CC1CN(c2nc(-c3ccc(Br)cc3)nnc2-c2ccccc2)CC(C)N1` (configuration not stated), 2.82 µM (active); with `CCCc1cc(C(=O)N2CCCC(N3CCN(c4ccccc4F)CC3)C2)n(C)n1` (configuration not stated), 10 µM (active).
Same read-out and setting: with `COc1ccc(C2c3c(ncn(CCN4CCOCC4)c3=N)Oc3ccc4ccccc4c32)cc1OC` (configuration not stated) the figure was 2 µM (active); with `CN(C)S(=O)(=O)c1cc(NC(=O)C2=COCCO2)ccc1Cl`, 10 µM (active).
Still for that read-out and setting: with `S=c1[nH]nc(COc2ccccc2)n1/N=C/C(Cl)=C/c1ccccc1` the figure was 12.6 µM (active); with `CC(Sc1nc2cc(Cl)ccc2s1)C(=O)Nc1cccc(S(=O)(=O)N2CCOCC2)c1` (configuration not stated), 12.6 µM (active); with `COc1ccc(-c2cc(C(=O)Nc3cc(C)n(Cc4ccc(Cl)cc4)n3)no2)cc1OC`, 0.316 µM (active).
`Cc1ccc(OCC(=O)Nn2cnnc2)c(Br)c1`: the “activity change, negative = inhibition” value was 8%.
With `COc1cc(C(=O)Nc2ccc(S(=O)(=O)Nc3cc(C)on3)cc2)cc(OC)c1OC`, the “activity change, negative = inhibition” value is -8.04%.
On to `COc1ccc(NC(=O)N2CCCc3cc(C)ccc32)c(OC)c1`, for which the Potency was 12.6 µM (active).
Consider `COc1cc(-c2nnc(NC(=O)CCS(=O)(=O)c3ccccc3)o2)cc(OC)c1OC`, for which the Potency is 12.6 µM (active).
Still for that read-out and setting: for `C=CCSC(=C(C#N)C#N)c1cc2c([nH]1)CCCC2` the value was 4.47 µM (active).
Turning to `COc1cccc(NC(=O)c2ccc(CN3CCN(c4ccccc4)CC3)cc2)c1`, the Potency is 14.1 µM (active).
Turning to `Cn1c(SCC(=O)N2CCCCCC2)nc2c(c1=O)SCC2`, the Potency is 8.91 µM (active).
Same read-out and setting: with `Cc1csc(NC(=O)Cc2coc3cc(C)c(C(C)C)cc23)n1` the figure was 12.6 µM (active); with `Fc1ccc(CNc2ccc(N3CCN(Cc4ccccc4)CC3)cc2)cc1`, 12.6 µM (active); with `COc1cc(C2Oc3ccccc3C=C2[N+](=O)[O-])cc(OC)c1OC` (configuration not stated), 12.6 µM (active).
